# Results: PubChem BioAssay AID1076 (NMMLSC, 2008)
# Activity calls are given as the source filed them.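 Rule for the calls: active = cell event count below 40, meaning activity score above 60 where score is 100 minus count; inactive = the rest.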
# Test: cytotoxicity in LNCaP prostate cells – cell-based, cell event count, single point, cytotoxicity control for prostate differentiation activator project, confirmation (AID 1076);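 note: counts scatter-gated live cells after medium removal discards detached dead cells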
# Conditions: LNCaP cell loss, flow cytometry event count, 4 d, stronger effect = lower value
SMILES,cell event count (at 100 µM),"cell event count (event count, at 10 µM)"
O=C(NCCCN1CCN(c2cccc(Cl)c2)CC1)C1CCC(=O)N1Cc1ccccc1Cl (stereo not drawn),12 (inactive),239
Cc1oc(-c2cccc(Cl)c2)nc1CN1CCCC(C(=O)NC(C)c2ccc3c(c2)OCCO3)C1 (stereo not drawn),9 (inactive),136
Cc1oc(-c2ccc(Cl)cc2)nc1CN1CCCC(C(=O)NCc2cccnc2)C1 (stereo not drawn),28 (inactive),67
c1ccc(CSc2nnc(-c3cccs3)n2Cc2ccco2)cc1,55 (inactive),122
CCOC(=O)C1CCN(c2nc3ccccc3nc2C(C#N)C(=O)OCCOC)CC1 (stereo not drawn),17 (inactive),108
COCCNC(=O)CC(NS(=O)(=O)c1ccc(NC(C)=O)cc1)C(C)C (stereo not drawn),79 (inactive),62
CC1=C(n2nnc3ccccc32)C(c2ccccc2)C(C#N)=C(N)O1 (stereo not drawn),96 (inactive),97.5
Cc1sc(CO)c(Sc2ccccc2)c1C(=O)O,324 (inactive),240
COc1ccc2nc3oc(C(=O)NCc4cccs4)cc3cc2c1,307 (inactive),304
Cc1oc(-c2cccc(Cl)c2)nc1CN1CCC(C(=O)NCC2CCCO2)CC1 (stereo not drawn),174 (inactive),165
COc1ccc(Nc2nc(N3CCCC3)c3ccccc3n2)cc1,50 (inactive),180
Cn1c(=O)cc(OCC(=O)NCCCN2CCN(c3ccccc3F)CC2)c2ccccc21,227 (inactive),401
CCCCOC(=O)CSc1nc2c(cc1C#N)C(=O)CC(C)(C)C2,203 (inactive),194
N=c1c(C(=O)NC2CCCC2)cc2c(=O)n3ccccc3nc2n1C1CCCC1,12 (active),55
